# Test results reported in the supplement of paper PMC12636033.
# ± gives the standard deviation of the averaged measurements. Whole data set: some 33,000 sequences, median “E-score (rank enrichment, -0.5 to 0.5)” near -0.0043, cut for the highest 2% near 0.24. The entries come from a sample that favours the highest values as a whole.
# Test system: 2Sp-muMax20 (muMax20 with two 2,6-bis(methyl)pyridine Cys staples)
# Test: PBM 8-mer E-score (E-score (rank enrichment, -0.5 to 0.5)); higher = stronger preferential binding
# Experimental: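 Protein binding microarray (universal PBM chip covering all 10-mers in fixed probe flanks) with chemically synthesized human Max(13-93) bHLH-LZ analogs (not full-length Max) bearing noncanonical residues (hArg, Tha, Aib, Nle at 65) and aromatic Cys staples. Read-out per 8-mer (and its reverse complement): E-score (rank-based enrichment, -0.5 to 0.5) and Z-score of median probe intensity.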
row,Sequence,PBM 8-mer E-score
1,AGCTCAGA,-0.181 ± 0.0029
2,ACATCACT,0.176 ± 0.046
3,ACCCCTAT,0.267 ± 0.044
4,AGGTGGGA,0.0626 ± 0.1
5,TAATGTGA,0.266 ± 0.01
6,CAAGTGTG,0.119 ± 0.073
7,CCACGTCC,-0.117 ± 0.06
8,AATCAACC,0.157 ± 0.047
9,ACATAGCG,0.00456 ± 0.11
10,ACCTTTGG,-0.277 ± 0.058
11,AATCTCAC,-0.00554 ± 0.028
12,CCGCATCG,-0.258 ± 0.046
13,ATTCATTC,0.305 ± 0.013
14,ATACAAGC,0.252 ± 0.076
15,AAATATAG,0.148 ± 0.036
16,AGGGTGGA,-0.0107 ± 0.009
17,AATAGTGA,-0.033 ± 0.029
18,ATAACACC,0.0871 ± 0.057
19,ACAGTATC,0.185 ± 0.073
20,CTGTAGAA,0.0793 ± 0.045
21,CACGGCGC,-0.0163 ± 0.17
22,AACAATTC,0.166 ± 0.067
23,CACACATA,0.061 ± 0.0022
24,ATAGCATG,0.258 ± 0.037
25,ACGCTTTC,-0.00481 ± 0.013

row,Sequence,PBM 8-mer E-score
1,CAAGCGCC,-0.113 ± 0.064
2,AGGCTCAC,-0.168 ± 0.071
3,ATTATATC,0.243 ± 0.051
4,CTGATACA,-0.0277 ± 0.11
5,GATGCCCC,-0.0212 ± 0.099
6,CCAAGCAC,0.235 ± 0.038
7,GCCAGTCC,-0.152 ± 0.14
8,ATGACTTC,0.112 ± 0.019
9,ATAGCATA,0.204 ± 0.038
10,AATATAGT,0.152 ± 0.037
11,GCCAATGA,0.00492 ± 0.00047
12,CAAATGGG,0.236 ± 0.052
13,ATCCCCAT,0.104 ± 0.064
14,TCGGAGAA,-0.136 ± 0.017
15,ACGTGTAT,0.336 ± 0.015
16,ATACTGAT,0.2387 ± 0.00027
17,GCAATTGA,0.0718 ± 0.079
18,GTCCATCA,-0.0683 ± 0.092
19,CAAAACCA,0.218 ± 0.056
20,CATAACTA,0.0886 ± 0.054
21,ACCAATAT,0.258 ± 0.045
22,CGTTGAAC,-0.0586 ± 0.068
23,AGATGCCG,-0.118 ± 0.13
24,AACATGCG,0.253 ± 0.035
25,GTTAACTA,0.2576 ± 0.002

row,Sequence,PBM 8-mer E-score
1,AATAACAC,0.134 ± 0.04
2,ATCTAACG,0.0512 ± 0.018
3,ATAGTAAT,0.19 ± 0.084
4,ATTCCACC,0.0112 ± 0.074
5,TATGTCAA,0.224 ± 0.067
6,GATAACTA,0.245 ± 0.029
7,CGGGACCG,-0.357 ± 0.032
8,CGCTGGAG,-0.172 ± 0.023
9,ACGATCGC,0.0237 ± 0.025
10,TATAGTGA,0.249 ± 0.048
11,AATGATAC,0.193 ± 0.13
12,AAACTTGC,0.267 ± 0.039
13,GAACGAAC,-0.022 ± 0.033
14,GTGCGTTA,0.00978 ± 0.021
15,AAAGTACC,0.17 ± 0.02
16,ATAAATAA,0.171 ± 0.053
17,ATCCAGGC,-0.01 ± 0.042
18,GACAGATC,0.0282 ± 0.0066
19,CACGCTCA,0.0559 ± 0.045
20,TGTTAACA,0.2746 ± 0.0014
21,AGGGCGAA,-0.00371 ± 0.021
22,CTTCGTTC,-0.0473 ± 0.038
23,CTCTTGGA,-0.112 ± 0.014
24,AAGACAGG,-0.106 ± 0.025
25,CACGATCG,-0.0926 ± 0.084

row,Sequence,PBM 8-mer E-score
1,AACGAGCC,-0.0314 ± 0.029
2,GGCCCCAC,0.0799 ± 0.062
3,ACACGTGC,0.407 ± 0.024
4,CGACGTGC,0.00092 ± 0.063
5,AGGCACTC,-0.155 ± 0.0063
6,GCCCATAA,-0.0636 ± 0.086
7,CATGTTTA,0.24 ± 0.056
8,ATAATTAG,0.289 ± 0.006
9,AACTACTA,0.144 ± 0.025
10,ATCATGTA,0.113 ± 0.059
11,GTGCGTAA,0.0529 ± 0.0043
12,GGCATGCA,0.0431 ± 0.062
13,AAAAGCTA,0.141 ± 0.049
14,ATACCCAC,0.197 ± 0.059
15,AGCAACAG,-0.0291 ± 0.074
16,CCCCCCTA,-0.112 ± 0.073
17,GAAATGCA,0.135 ± 0.11
18,AACGCGCG,0.263 ± 0.023
19,ACACTATA,0.0551 ± 0.059
20,GTACTAAC,0.127 ± 0.038
21,CCTGGATA,-0.0904 ± 0.0036
22,CCACACAA,0.0212 ± 0.012
23,AATGTGGC,0.124 ± 0.005
24,GCAAAGCA,0.155 ± 0.058
25,CTAAAAGC,-0.0267 ± 0.036

row,Sequence,PBM 8-mer E-score
1,AATGTGAA,0.154 ± 0.12
2,GAAAAGGC,0.308 ± 0.013
3,ATGGGCAG,0.0154 ± 0.02
4,CAGATATA,0.0905 ± 0.056
5,AGAACGGC,0.0294 ± 0.038
6,AGTGGAAA,0.185 ± 0.0052
7,ACATATAC,0.158 ± 0.072
8,TCGATTCA,0.0577 ± 0.023
9,GACTAGCC,-0.0736 ± 0.047
10,ACCCACCA,0.178 ± 0.043
11,AAGCTGAT,0.294 ± 0.012
12,CCAACTCA,-0.0281 ± 0.11
13,CCGCGCGC,0.13 ± 0.12
14,GCTAGTCA,0.103 ± 0.052
15,GTAATTAA,0.123 ± 0.033
16,TACAATAA,0.321 ± 0.051
17,AGGCCCGA,-0.161 ± 0.0046
18,TATTAACA,0.218 ± 0.011
19,CATGGGCC,-0.227 ± 0.033
20,GCCACCCC,-0.0325 ± 0.055
21,ATATAACG,0.302 ± 0.039
22,ATAGTATA,0.11 ± 0.035
23,CTATATCC,0.169 ± 0.018
24,CACGCGCG,0.261 ± 0.051
25,ATCGGCCG,-0.187 ± 0.13

row,Sequence,PBM 8-mer E-score
1,ATATGGGC,0.249 ± 0.04
2,AAGGCGCC,0.175 ± 0.087
3,AATTAATG,0.215 ± 0.028
4,GCATAGTA,0.273 ± 0.032
5,AACCACGC,0.0757 ± 0.035
6,ATAACTTC,0.0494 ± 0.033
7,ATAATTTA,0.284 ± 0.12
8,AATATAAA,0.245 ± 0.03
9,AATATGTG,0.191 ± 0.037
10,CGACACTC,-0.159 ± 0.094
11,ATGCTTTC,0.125 ± 0.017
12,ACATGGGG,0.246 ± 0.072
13,CTTGTTTA,-0.0208 ± 0.029
14,AAAACATA,0.0989 ± 0.11
15,CGGGTATA,0.0393 ± 0.086
16,AAGGCTAA,0.0957 ± 0.095
17,GGGTAAAA,0.146 ± 0.043
18,CACATGCG,0.166 ± 0.097
19,GAATGCTA,-0.14 ± 0.023
20,AGGGTGGC,0.0126 ± 0.068
21,CCAGTATC,-0.0909 ± 0.022
22,ATGGGGTA,0.239 ± 0.05
23,GCCCCTCA,0.0361 ± 0.077
24,AATTGTAC,0.22 ± 0.0078
25,GGTACAAA,0.0427 ± 0.053

row,Sequence,PBM 8-mer E-score
1,ACCGGTAG,-0.253 ± 0.036
2,TGGTATAA,0.219 ± 0.019
3,AAGGTTTA,-0.18 ± 0.048
4,CTACCATC,-0.168 ± 0.094
5,GGTAATTA,0.147 ± 0.011
6,ACATGGGA,0.162 ± 0.035
7,CGACTGGC,-0.148 ± 0.052
8,ATGCATTC,0.285 ± 0.048
9,AATAGATT,0.117 ± 0.049
10,ATCAATTA,0.28 ± 0.041
11,GAGCTTCC,-0.0166 ± 0.072
12,AGAGTCGC,0.0183 ± 0.052
13,ATCCCCCA,-0.224 ± 0.14
14,CACGTGAG,0.255 ± 0.005
15,ATTTTGCA,0.143 ± 0.086
16,GGCCTATA,-0.243 ± 0.01
17,ATCTACCA,0.119 ± 0.038
18,GGTTTTTA,0.118 ± 0.05
19,CTATTTTA,0.224 ± 0.026
20,AACGTGCA,0.149 ± 0.025
21,CACGCGGG,0.187 ± 0.091
22,ACAATAAT,0.275 ± 0.043
